The source made the active and inactive calls. The calls were made as follows: active = hit-call score of the fitted dose curve at least 0.9, where 1 is the maximum; inactive = score below 0.9.

Sequence of X-box-binding protein 1 (Homo sapiens) (P17861 whole entry, looked up): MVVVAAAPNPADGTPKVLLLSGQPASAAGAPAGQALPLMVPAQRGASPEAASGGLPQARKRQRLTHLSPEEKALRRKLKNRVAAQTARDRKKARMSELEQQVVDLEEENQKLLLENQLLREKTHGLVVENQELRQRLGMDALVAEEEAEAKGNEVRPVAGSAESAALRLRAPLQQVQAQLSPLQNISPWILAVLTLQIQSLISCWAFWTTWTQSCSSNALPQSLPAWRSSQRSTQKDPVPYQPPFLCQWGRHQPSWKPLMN

The target in this assay is X-box-binding protein 1 (Homo sapiens) (UniProt P17861). In words: ATG_Xbp1_CIS: Attagene CIS-FACTORIAL HepG2 Assay for human X-box Binding Protein 1 (XBP1) (AID 2282972). To be noted: HepG2 XBP1 cis-element reporter, Attagene multiplex; actives raise or lower the signal. The method, boiled down:
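Human hepatoma HepG2, cis-element reporter system, 24 h treatment; mRNA quantified by RT-PCR/CE fluorescence; fit relative to DMSO.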
`CC(=O)C(C)O` (stereo not drawn): the outcome was inactive. `CC1CCC(C(C)C)C(O)C1` (stereo not drawn): the compound was classed as inactive.

With `COc1cc(Cl)c(OC)cc1N`, the compound was called inactive. Regarding `CC=CC=CCOC(=O)C(C)C`, the call was inactive. Consider `CCCCC(CC)COC(=O)c1ccc(O)cc1` (stereo not drawn), for which the call was inactive.

In the case of `CCc1cc(C(C)(C)C)c(O)c(C(C)(C)C)c1`, the outcome was inactive. As to `CCOC(=O)c1ccc(N)cc1`, the call was inactive.

`CCNCCO`: the compound was classed as inactive. For `CCCSc1ccc2nc(NC(=O)OC)[nH]c2c1`, the outcome was inactive. Turning to `OCc1ccc(Cl)cc1Cl`, the outcome was inactive.

Turning to `O=C(CS)OCCOC(=O)CS`, the compound was called inactive.

For the compound `OCCOCCN1CCN(C2=Nc3ccccc3Sc3ccccc32)CC1`, the result was inactive. Take `CCCCC1CCC(O)CC1` (stereo not drawn): the outcome was inactive. Regarding `CCOC(=O)CC(C)O` (stereo not drawn), the compound was classed as inactive. Turning to `CCCCCCCCCC(C)C=O` (stereo not drawn), the compound was called inactive. The same measure, in the same setting: in the case of `CCOc1ccccc1O` it was “inactive”; in that of `CC1=C(Br)C(=O)C(Br)=C/C1=C(/c1ccccc1S(=O)(=O)O)c1cc(Br)c(O)c(Br)c1C`, “inactive”.

For the compound `Cc1ncc[nH]1`, the result was inactive.

With `COc1cc([C@@H]2c3cc4c(cc3[C@@H](O[C@@H]3O[C@@H]5CO[C@@H](C)O[C@H]5[C@H](O)[C@H]3O)[C@H]3COC(=O)[C@H]23)OCO4)cc(OC)c1O`, the call was inactive. On the same count and under the same terms, in the case of `C=CC(C)(O)CCC=C(C)C` (stereo not drawn) it was “inactive”. `CC1C2CC(CC2C2CCCC(O)C2)C1(C)C` (stereo not drawn): the outcome was inactive. On the same count and under the same terms, in the case of `CN(C)CCOc1ccc(/C(=C(/CCCl)c2ccccc2)c2ccccc2)cc1` it was “inactive”. On to `Cc1ccc(S(N)(=O)=O)cc1`, for which the compound was called inactive. On to `C[C@H]1O[C@@H](O[C@H]2[C@@H](O)C[C@H](O[C@H]3[C@@H](O)C[C@H](O[C@H]4CC[C@@]5(C)[C@H](CC[C@@H]6[C@@H]5C[C@@H](O)[C@]5(C)[C@@H](C7=CC(=O)OC7)CC[C@]65O)C4)O[C@@H]3C)O[C@@H]2C)C[C@H](O)[C@@H]1O`, for which the AC50 (commonly the concentration at which the activity in the assay is half-maximal) is 141 nM (active).

With `CC(C)Nc1nc(N)nc(Cl)n1`, the result was inactive.

In the case of `CC(=O)CC(=O)Nc1ccccc1`, the compound was called inactive. Still for that read-out and setting: in the case of `C=C(CC(=O)O)C(=O)O` it was “inactive”; in that of `O=C(Nc1ccc([N+](=O)[O-])cc1)Nc1ccc([N+](=O)[O-])cc1` (tested in a mixture with another compound), “inactive”.

On to `CCC(C)=O`, for which the outcome was inactive. Turning to `OCC(O)c1ccccc1` (stereo not drawn), the call was inactive.

As for `[O-]n1ccccc1=S.[O-]n1ccccc1=S.[Zn+2]`, the call was inactive. The same measure, in the same setting: in the case of `[Cl][Au]([Cl])[Cl]` it was “inactive”; in that of `COC(=O)c1ccc([N+](=O)[O-])cc1`, “inactive”. Same read-out and setting: as for `CCOC(=O)C1OC1c1ccccc1` (stereo not drawn), the entry is “inactive”; as for `CCCCCCCCCCCCS(=O)(=O)Cl`, “inactive”. Take `CCOC(=O)CN`: the call was inactive. Still for that read-out and setting: as for `C=C(C)[C@@H]1CC=C(C)C(=O)C1`, the entry is “inactive”.

Take `Nc1ccc2cc(S(=O)(=O)O)cc(O)c2c1N=Nc1ccccc1C(F)(F)F`: the compound was called inactive.
